# Only some compounds are listed: those with a hit (about 19% of all), similar ones and a draw of the others.
# TDP1 block – qHTS Assay for Inhibitors of Tyrosyl-DNA Phosphodiesterase (TDP1); Tyrosyl-DNA phosphodiesterase 1 (Homo sapiens), Q9NUW8; recombinant TDP1, AlphaScreen DNA substrate cleavage; Potency, µM (series often up to 130 µM), for inactives: at the highest dose activity change, negative = inhibition, hits mostly inhibitors; hit rate 0.28% among 350,000; AID 485290, 2010; further: potency means the concentration at half of the fitted maximal effect; on the % scale 0 is the no-effect control and ±100 the full control effect; nearly all actives have a fitted effect of over 40% in size
# Target sequence (Q9NUW8 whole entry, looked up): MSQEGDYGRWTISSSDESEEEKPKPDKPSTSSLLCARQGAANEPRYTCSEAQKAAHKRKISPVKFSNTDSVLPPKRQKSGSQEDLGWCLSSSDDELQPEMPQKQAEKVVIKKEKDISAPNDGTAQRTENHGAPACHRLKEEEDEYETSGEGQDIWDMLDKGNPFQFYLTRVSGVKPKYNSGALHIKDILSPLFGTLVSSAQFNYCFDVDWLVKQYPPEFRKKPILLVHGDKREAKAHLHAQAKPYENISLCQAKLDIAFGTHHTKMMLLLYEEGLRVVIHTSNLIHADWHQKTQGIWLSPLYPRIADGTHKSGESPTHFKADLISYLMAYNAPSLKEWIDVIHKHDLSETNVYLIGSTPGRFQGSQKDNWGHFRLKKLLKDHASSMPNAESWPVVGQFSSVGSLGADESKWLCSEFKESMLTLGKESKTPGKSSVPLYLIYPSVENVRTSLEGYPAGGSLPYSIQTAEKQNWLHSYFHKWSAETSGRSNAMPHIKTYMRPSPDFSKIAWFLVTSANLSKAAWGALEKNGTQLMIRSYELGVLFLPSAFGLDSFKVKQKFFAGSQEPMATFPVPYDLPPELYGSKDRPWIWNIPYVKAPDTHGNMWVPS
#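 E. coli-derived human Tdp1, 1 nM final. Cpd preinc 15 min RT; substrate 15 nM final, 5 min RT; AS bead mix 10 ug/ml final, 10 min RT. Signal loss = tyrosine-FITC cleavage. No-enzyme wells = max signal.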
# HepG2 viability – qHTS for Inhibitors of TGF-b: Cytotox Counterscreen; HepG2 CAGA-GFP viability, ATP luminescence, 18 h; Potency, µM (highest dose often 46.1 µM), for the others: at the top dose activity change, negative = cytotoxicity, usual class: cytotoxic; hit rate 0.76% among 410,000; further: potency means the concentration at half of the fitted maximal effect
#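 HepG2 CAGA-GFP cells (1000/well, DMEM with 1% FBS) received compound, then TGF-beta at 500 pg/mL final, and were incubated 18 hours at 37 degrees C. Viability was read by CellTiter-Glo luminescence. Media-only wells were set as complete cell-killing and DMSO as no toxicity.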
# TGFb inhibitor – qHTS for Inhibitors of TGF-b; HepG2 CAGA-GFP TGF-b/SMAD3 reporter, GFP fluorescence, 18 h; TGF-beta stimulated, 500 pg/mL final; Potency, µM (highest dose often 46.1 µM), for inactives: at the top dose activity, negative = inhibition, usual class: inhibitors; hit rate 1.2% among 410,000; AID 588855, 2011; further: potency means the concentration at half of the fitted maximal effect; on the % scale 0 is the no-effect control and ±100 the full control effect; nearly all actives have a fitted effect of over 65% in size
#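 Inhibition of TGF-beta-driven CAGA-GFP reporter expression in HEPG2 cells is measured by cellular GFP fluorescence after 18 h stimulation with 500 pg/mL recombinant TGF-beta in 1% FBS medium at 37 degrees C.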
# IL-1B inflam inh – qHTS for Inhibitors of Inflammasome Signaling: IL-1-beta AlphaLISA Primary Screen; THP-1 LPS/ATP IL-1B secretion, AlphaLISA, 16 h; active compounds read low; activity change, % at 57.5 µM; hit rate 4.7% among 360,000; in the data active means activity change below about -50%; inconclusive means mostly about -30% to -49%; further: on the % scale 0 is the no-effect control and ±100 the full control effect
#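 THP-1 cells pretreated 1 hr with compounds (up to 57.5 uM final), then stimulated with LPS (250 ng/mL final) plus ATP (1.25 mM final); secreted IL-1B measured by AlphaLISA after 16 hr, decreased signal indicating inhibition.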
# TDP1 cell CPT – qHTS for Inhibitors of human tyrosyl-DNA phosphodiesterase 1 (TDP1): qHTS in cells in presence of CPT | chicken DT40 Tdp1-/-;hTDP1 cells + 20 nM CPT, ATP luminescence, 48 h | Potency, µM (highest dose often 46.2 µM), without a hit: top-dose activity change, negative = growth inhibition, most hits filed as inhibitors | hit rate 12% among 420,000 | AID 686979, 2013; further: potency means the concentration at half of the fitted maximal effect; on the % scale 0 is the no-effect control and ±100 the full control effect; nearly all actives have a fitted effect of over 55% in size
#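 Cell growth measured by CellTiter-Glo luminescence after a minimum 48 h, 37 C compound exposure with 20 nM CPT in Tdp1-knockout DT40 cells stably expressing hTDP1, seeded 400/well; qHTS titration format.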
# TDP1 cell noCPT – qHTS for Inhibitors of human tyrosyl-DNA phosphodiesterase 1 (TDP1): qHTS in cells in absence of CPT; DT40 Tdp1-/- hTDP1 cells, no CPT, ATP luminescence, 48 h; Potency, µM (titrated, usually from 46.2 µM), for inactives: top-dose activity change, negative = growth inhibition, usual class: inhibitors; hit rate 15% among 420,000; AID 686978, 2013; further: potency means the concentration at half of the fitted maximal effect; on the % scale 0 is the no-effect control and ±100 the full control effect; nearly all actives have a fitted effect of over 55% in size
#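 Stably hTDP1-transfected Tdp1-null chicken DT40 cells were treated with library compounds minus camptothecin and grown for at least 48 hr at 37 °C, after which cellular ATP was quantified by luminescence.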
# Active calls of the source: *; ? = inconclusive; / = not tested or not shown. Unless noted, the call rests on the fitted dose curve; in most records, active means well fitted curve in the direction sought with a large enough effect; inconclusive means small, poorly fitted or top-dose-only effect, or another doubt; inactive means no such curve, though single readings can be large; an effect the other way counts as inactive or inconclusive.
SMILES,TDP1 block,HepG2 viability,TGFb inhibitor,IL-1B inflam inh,TDP1 cell CPT,TDP1 cell noCPT
CCC(CC)C(=O)Nc1cccc(C(=O)Nc2ccc(S(=O)(=O)Nc3ccc(C)cc3)cc2)c1,4.0%,-1.6%,?,?,20.6µM*,?
CCC(C)NCCCCOc1cc(C)cc(C(C)C)c1 (configuration not stated),3.2%,-9.0%,-3.2%,-12.3,?,18.4µM*
Cc1cc(=O)oc2cc(OCC(=O)N3c4ccccc4CC3C)ccc12 (configuration not stated),4.0%,-15.8%,8.2%,42.3,4.11µM*,2.31µM*
CN(C)c1ccc(-c2nn3c(C4CCCCC4)nnc3s2)cc1,2.4%,-16.3%,0.0%,-15.7,16.4µM*,23.1µM*
COc1ccc(-c2cn3c(n2)sc2cc(C(=O)Nc4cc(Cl)ccc4C)ccc23)cc1,2.6%,6.9%,-5.0%,/,6.51µM*,2.91µM*
Nc1nc(-c2ccccc2)nc2nonc12,/,-1.4%,-1.7%,-2.8,-0.7%,-28.2%
CC1(C(=O)Nc2cccc(NS(C)(=O)=O)c2)CCN1Cc1ccccc1OC(F)F (configuration not stated),/,-31.2%,-2.2%,-22.1,23.1µM*,16.4µM*
CCNC(=S)Nc1ccc(OCC)cc1,0.0%,-24.2%,15.8%,0.0,1.1%,-28.0%
COC(=O)c1cccc(NC(=O)CSc2nnc(COc3ccccc3)n2C)c1,7.8%,3.9%,-0.7%,13.6,-11.7%,-6.6%
CCOC(=O)c1c(NC(=O)c2ccoc2C)sc(C)c1C,3.6%,-4.7%,14.1%,0.1,-8.6%,20.6µM*
CNc1nc(C)c(C(=O)c2ccc(Cl)cc2)s1,3.6%,17.7%,-8.9%,26.8,-11.6%,?
COc1cc2c(cc1OC)C(C)N(C(=O)Nc1ccccc1)CC2 (configuration not stated),/,11.9%,5.4%,39.9,3.66µM*,4.11µM*
CCC(=O)c1ccc(OCC(=O)OC(C)C(=O)NCc2ccc3c(c2)OCO3)cc1 (configuration not stated),-3.3%,3.9%,-12.9%,6.4,-10.4%,-13.4%
COc1ccc(Cl)cc1NC(=O)CN(C)C1CCCCC1,6.6%,-0.4%,2.4%,-11.1,?,?
CCOC(=O)C1(CCOc2ccccc2)CCN(Cc2ccncc2)CC1,5.6%,-23.7%,-12.3%,-20.1,?,25.9µM*
Cc1c(CCO)sc[n+]1CCc1ccccc1,/,0.9%,-9.2%,/,?,6.8%
Cc1ccccc1-c1noc(-c2ccc(N3CCN(C)CC3)c([N+](=O)[O-])c2)n1,5.7%,18.1%,?,/,16.4µM*,13µM*
CCc1ccc(NC(=O)Cn2c(=O)n(CCCCC(=O)NCc3ccccc3Cl)c(=O)c3ccccc32)cc1,0.9%,-0.4%,-25.0%,/,?,?
O=C(CSc1nc2ccccc2c(=O)[nH]1)N1CCN(c2ccccc2F)CC1,14.2%,-77.2%,16.8%,25.9,?,18.4µM*
N#Cc1cccc(NC(=O)c2cc(C3CCCCN3C(=O)c3ccccn3)on2)c1 (configuration not stated),/,-11.7%,2.6%,26.5,23.1µM*,?
CC1CCCN(C(=S)SCC(=O)c2cc(Br)cc(Br)c2O)C1 (configuration not stated),8.6%,8.2%,1.6%,11.6,4.11µM*,2.91µM*
CCOC(=O)c1cc(-c2ccc(C)cc2)n(CCC(=O)NCCCOC)c1C,6.8%,-12.3%,-12.7%,-4.7,-22.4%,-12.7%
O=C(COC(=O)c1cc(-c2cccs2)nc2ccccc12)c1ccc(Br)cc1,/,4.8%,15.5%,/,-17.2%,?

# Screening data: PubChem, National Center for Advancing Translational Sciences (NCATS)
